A selection: hits, their analogues and other compounds. The true share with any hit is near 4.7%.
PABP polyA inh = PABP poly(A) RNA binding inhibitors, primary screen, biochemical, fluorescence polarization, uHTS; 290,000 tested, 1% active; inhibition, % at 35 µM; Polyadenylate-binding protein 1 (Homo sapiens), P11940; AID 2014, 2009;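 note: calls also rest on retests at 20 µM and on dose response follow-up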
ALR inh = inhibitors of human ALR sulfhydryl oxidase, primary screen, biochemical, H2O2 detection, HRP-luminol luminescence, single point | FAD-linked sulfhydryl oxidase ALR (Homo sapiens), P55789 | purified ALR, DTT oxidation | inhibition, % (test concentration not listed) | 290,000 tested, 3.8% active | AID 485317, 2010;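 active = mean replicate inhibition above about 79%, with every replicate also reaching it, limit read from the data; inconclusive = only one of the two criteria met; inactive = mean below limit and not every replicate reaching it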
Target sequence (P55789 whole entry, looked up): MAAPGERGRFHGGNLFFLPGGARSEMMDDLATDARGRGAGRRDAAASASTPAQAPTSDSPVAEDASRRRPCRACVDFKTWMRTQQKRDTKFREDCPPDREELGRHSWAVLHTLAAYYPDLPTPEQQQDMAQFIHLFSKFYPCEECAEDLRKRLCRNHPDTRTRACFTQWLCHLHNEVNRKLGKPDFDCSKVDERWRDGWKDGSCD
eIF4H FP inh = human eIF4H binding inhibitors, primary screen, translation initiation inhibitor project, biochemical, uHTS, fluorescence polarization; eIF4H fluorescence polarization binding assay; 290,000 tested, 0.94% active; inhibition, % at 35 µM;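 note: calls also rest on retests at 20 µM and on dose response follow-up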
Efflux pump inh = inhibitors of Candida efflux pumps in yeast, primary screen, S. cerevisiae, Nile Red, multiplex; S. cerevisiae Candida pump triplex; inhibition, % at 10 µM; 330,000 tested, 0.44% active; AID 485275, 2010;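 active = plate passing quality check with inhibition over a set limit, or well fluorescence over plate mean plus 4 SD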;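 note: Nile Red retained in pooled yeast measured as flow cytometry median fluorescence; 0% = buffer negative control and 100% = Enniatin B positive control; higher means more Nile Red kept so more efflux inhibition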
SUMO HTRF inh = inhibitors of in vitro SUMOylation cascade, primary screen, biochemical, HTRF, uHTS; SUMO-conjugating enzyme UBC9 (Homo sapiens), P63279; inhibition, % at 35 µM; HTRF SUMOylation assay, SAE1/SAE2 + UBC9; 290,000 tested, 0.36% active; in the data active = inhibition above about 50%, passing the limit was not always enough; inconclusive = no clear call, values can overlap the other calls
Target sequence (P63279 whole entry, looked up): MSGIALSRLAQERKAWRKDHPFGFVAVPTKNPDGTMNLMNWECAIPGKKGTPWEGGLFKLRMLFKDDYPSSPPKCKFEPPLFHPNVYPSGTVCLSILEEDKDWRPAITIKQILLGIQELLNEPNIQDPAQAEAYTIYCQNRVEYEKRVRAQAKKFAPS
PABP1 MLLE inh = inhibitors of PABP1 MLLE–PAM2 peptide binding, primary screen, biochemical, fluorescence polarization, FITC-PAM2, GST-MLLE; 360,000 tested, 0.36% active; inhibition, % at 20 µM; in the data active = inhibition above about 35%, passing the limit was not always enough;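 note: plate controls were DMSO wells with GST-MLLE for no effect and wells lacking GST-MLLE protein for full effect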
The depositor's hits bear a star; ? = inconclusive; . = no result given. Unless noted, the rule behind the calls is not given here.

SMILES	PABP polyA inh	ALR inh	eIF4H FP inh	Efflux pump inh	SUMO HTRF inh	PABP1 MLLE inh
Cc1nn(C)cc1/C=N/NC(=O)Cn1cncn1	-3.3	0.6	-5.7	-0.1	10.9	7.0
CCN(CC)c1ccc(/C=N/NC(=O)c2cccc(S(=O)(=O)N3CCOCC3)c2)c(O)c1	-1.8	.	5.2	-0.1	11.8	-24.4
C/C(=N\NC(=O)CSc1ncccn1)c1ccc2c(c1)OCCO2	1.9	2.5	-0.7	0.1	9.7	-9.7
CC1CCCN(c2nc3ccccc3nc2C(C#N)S(=O)(=O)c2ccccc2)C1 (stereo unspecified)	?	-0.5	?	0.0	50.1*	61.2
Cc1ccc(S(=O)(=O)N(CC(=O)c2ccccc2)C(=O)N2CCN(C)CC2)cc1	.	.	.	.	.	-2.4
CN1CCN(Cc2nc3ccccc3c(=O)n2Cc2nc(-c3ccc4ccccc4c3)cs2)CC1	20.1	98.4*	-4.1	0.0	13.3	6.9
COc1cccc(C2c3[nH]c4ccccc4c3C[C@H]3C(=O)N(CCCOC(C)C)CC(=O)N23)c1 (stereo partly specified)	16.4	-19.3	1.8	0.0	17.0	4.0
Cc1cc(OCC(=O)Nc2nnc(C3CC3)s2)ccc1C(C)C	.	.	.	0.2	.	6.0
Cc1cccc(-c2nc(CS(=O)CC(=O)NC3CCCC(C)C3C)c(C)o2)c1 (stereo unspecified)	-1.0	99.2*	-6.2	0.2	9.4	10.3
COc1ccc2cc(C(c3nnnn3C3CCCC3)N3CCc4ccccc4C3)c(=O)[nH]c2c1 (stereo unspecified)	40.9	-19.0	1.6	0.0	32.8	40.8*
COc1ccc(-c2cnc(SCC(=O)Nc3cc(C)on3)n2Cc2ccco2)cc1	-10.9	-3.1	-9.4	0.3	-15.2	-5.7
O=C(O)c1cc(S(=O)(=O)Nc2cccc(S(=O)(=O)N3CCCC3)c2)ccc1Cl	.	.	.	.	.	3.8
S=C(Nc1cccc(Cl)c1)Nc1cccc2cnccc12	-1.0	-2.9	?	-0.2	98.2*	12.2
CC1CCCC(C)N1CC(C)(C)NS(=O)(=O)c1ccc(Cl)cc1 (stereo unspecified)	15.1	-8.7	-1.8	0.1	11.5	0.5
CN(C)c1ccc(C2CC(=O)OC3=C2C(=O)CC(C)(C)C3)cc1 (stereo unspecified)	1.7	98.7*	-7.1	-0.1	12.2	-11.9
CCCc1cc(=O)[nH]c(SCC(=O)c2cc(C)n(C3CC3)c2C)n1	2.3	2.4	-18.2	0.5	28.4	13.8
Cc1oc(-c2ccc(Cl)cc2)nc1CSCC(=O)NCCCN1CCOCC1	5.6	99.1*	-3.4	-0.2	24.2	7.7
Cc1ccc(CCNC(=O)CS(=O)Cc2nc(-c3cccs3)oc2C)cc1 (stereo unspecified)	20.4	.	-3.7	-0.2	21.1	6.9
NNc1nc2ccc(F)cc2s1	-6.5	99.4*	1.2	-0.1	-6.4	21.0
Cc1nc(SCc2nc3c(O)cccc3[nH]2)c2oc3ccccc3c2n1	.	1.3	.	-0.1	.	-2.8
Cc1ccc(SCCC(=O)OCC(=O)Nc2ccc(C(N)=O)cc2)cc1	.	-0.9	.	0.1	.	13.1
O=C(N/N=C\c1ccc(O)c([N+](=O)[O-])c1)c1ccccc1-n1cccc1	-11.7	52.3	-6.1	-0.2	20.7	3.4
COc1ccc(/C=N/NC(=O)c2ccn[nH]2)cc1CSc1ccccn1	-4.4	99.1*	-2.3	0.0	3.9	11.4
COC1CCCCC1Nc1cc(C)cc(C)c1 (stereo unspecified)	23.6	2.1	4.6	-0.2	-4.0	3.2
CNC1=C(N(C(C)=O)c2ccc(Br)cc2)C(=O)c2ccccc2C1=O	-7.4	-82.8	5.5	-0.1	81.7*	2.1
SMILES	PABP polyA inh	ALR inh	eIF4H FP inh	Efflux pump inh	SUMO HTRF inh	PABP1 MLLE inh
O=C(CSc1nnc(CNC(=O)c2c(F)cccc2Cl)o1)NCc1ccccc1	9.0	-26.5	-4.1	0.1	-7.2	12.9
CCC12OC(=N)C(C#N)(C1C)C(C#N)(C#N)C(c1ccccc1)O2 (stereo unspecified)	85.1*	-10.3	?	0.5	3.7	20.3
CC(=O)C1=C(O)C(=O)N(c2ccc(O)cc2)C1c1ccc(C)cc1 (stereo unspecified)	-0.2	98.8*	-3.9	0.1	12.8	-4.4
COc1ccc(OCC(=O)OCC(=O)c2ccc(OC)c(F)c2)cc1	.	2.6	.	-0.3	.	-6.3
O=C(N/N=C/c1ccc([N+](=O)[O-])o1)c1ccc2c(c1)OCO2	38.7*	-43.0	79.0*	-0.1	5.6	-5.0
CN(CC(=O)Nc1ccc(F)c(F)c1F)C(=O)CN1C(=O)C2CCCCC2C1=O (stereo unspecified)	2.1	-0.8	-6.3	0.2	-7.6	9.3
COc1ccccc1C(=O)NC(=S)N1CCCc2ccccc21	57.4*	6.5	32.3	0.0	5.2	17.4
CN(C)c1ccc(N=Nc2ccc(S(N)(=O)=O)cc2)cc1	-15.3	-14.5	24.0	-0.3	21.1	-8.3
O=C(NC(=S)NNS(=O)(=O)c1ccccc1)c1ccccc1[N+](=O)[O-]	8.5	.	19.8	-0.3	-79.1	45.3*
O=C(Nc1cccc(C(F)(F)F)c1)c1cc2ncc(Br)cn2n1	0.6	-2.8	1.5	0.3	19.4	-1.2
CC(C)(C)c1ccc(Oc2ccc(N)cn2)cc1	2.3	98.1*	41.0	0.3	19.3	-98.9
COc1cc(C=NNC(=O)c2ccccc2-n2cccc2)ccc1O	.	98.9*	.	0.2	.	13.9
CCc1ccc(N(CC(=O)Nc2ccccc2C(=O)N2CCOCC2)S(C)(=O)=O)cc1	58.2	14.2	-1.6	0.0	-4.8	9.6
O=C(COC(=O)c1ccccc1F)Nc1ccc2c(c1)OCCO2	.	.	.	.	.	10.6
CCN(CC)C(=O)c1csc(Nc2ccc(C)cc2)n1	3.7	87.3*	1.6	0.0	-0.4	-12.1
COc1cccc2sc(NN)nc12	22.3	98.4*	32.7	0.1	7.1	26.5
COc1ccc(-c2nc(CN3CCC(C(=O)NC4CC4)CC3)c(C)o2)cc1OC	5.4	-3.8	-6.4	0.0	7.9	-14.6
COc1cc(-c2nc(S(=O)(=O)c3ccc(C)cc3)c(N3CCOCC3)o2)cc(OC)c1OC	-11.2	-0.8	-3.6	-0.4	-3.9	40.3*
CC(=O)Nc1ccc(NC(=O)CSc2nnc(-c3cccnc3)o2)cc1	.	98.2*	.	0.4	.	7.2
O=C(NCCC(F)(F)F)c1cccc2c(-c3ccc(F)c(F)c3)coc12	.	.	.	.	.	1.0
Oc1c(C=Nc2cccc3cccnc23)sc2ccccc12	118.6*	-36.7	125.1*	0.0	-15.1	.
COc1ccccc1N1CCN(/N=C\c2sccc2C)CC1	-6.4	94.7*	-7.9	0.5	-11.3	6.5
Cc1[nH]c2ccccc2c1CCNS(=O)(=O)c1ccc(S(N)(=O)=O)cc1	-3.1	89.7*	-2.2	0.1	9.5	14.9
COc1ccc(NC2CCCN(C(=O)C3(C)CCCCC3)C2)cc1OC (stereo unspecified)	-8.0	-3.2	-3.5	0.0	-9.8	27.0
COC(=O)c1ccn(CC(=O)NC2CCCCC2)n1	9.5	93.5*	4.5	0.3	3.6	3.2

Screens as filed in PubChem.
